Experimental data reported in ChEMBL document CHEMBL1961873, “Compounds: GSK PKIS; Assays: Nanosyn kinase panel” (2012).

Tests used:
[1] = target: Rho-associated protein kinase 1 (Homo sapiens) (UniProt Q13464); conditions: at 1 µM;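 further: reported values are mean percent inhibition of ROCK1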
[2] = target: Rho-associated protein kinase 2 (Homo sapiens) (UniProt O75116); conditions: at 0.1 µM
[3] = target: Rho-associated protein kinase 2 (Homo sapiens) (UniProt O75116); conditions: at 1 µM
[4] = target: Ribosomal protein S6 kinase alpha-1 (Homo sapiens) (UniProt Q15418); conditions: at 0.1 µM
Ribosomal protein S6 kinase alpha-1 (Homo sapiens), sequence (Q15418 whole entry): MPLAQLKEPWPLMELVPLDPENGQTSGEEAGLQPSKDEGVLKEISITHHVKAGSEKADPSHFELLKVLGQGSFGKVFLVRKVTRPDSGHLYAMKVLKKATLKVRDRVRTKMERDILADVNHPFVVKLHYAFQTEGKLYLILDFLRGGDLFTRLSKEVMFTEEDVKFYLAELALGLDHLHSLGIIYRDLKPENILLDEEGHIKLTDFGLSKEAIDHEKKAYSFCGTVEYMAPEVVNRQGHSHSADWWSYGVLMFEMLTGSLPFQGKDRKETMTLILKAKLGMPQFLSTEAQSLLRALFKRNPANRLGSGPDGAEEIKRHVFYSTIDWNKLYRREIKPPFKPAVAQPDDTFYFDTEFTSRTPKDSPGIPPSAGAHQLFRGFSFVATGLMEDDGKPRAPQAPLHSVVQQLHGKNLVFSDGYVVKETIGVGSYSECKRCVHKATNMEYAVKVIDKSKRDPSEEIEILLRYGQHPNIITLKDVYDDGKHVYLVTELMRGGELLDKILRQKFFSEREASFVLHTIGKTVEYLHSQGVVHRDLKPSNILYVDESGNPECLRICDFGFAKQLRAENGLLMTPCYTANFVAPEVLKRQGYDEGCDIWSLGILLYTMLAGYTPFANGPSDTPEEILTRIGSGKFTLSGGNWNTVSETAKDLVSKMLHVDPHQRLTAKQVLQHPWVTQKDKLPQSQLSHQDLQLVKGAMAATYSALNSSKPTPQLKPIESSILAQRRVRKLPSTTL

[5] = target: Ribosomal protein S6 kinase alpha-1 (Homo sapiens) (UniProt Q15418); conditions: at 1 µM
[6] = target: Ribosomal protein S6 kinase alpha-3 (Homo sapiens) (UniProt P51812); conditions: at 0.1 µM
Ribosomal protein S6 kinase alpha-3 (Homo sapiens), sequence (P51812 whole entry): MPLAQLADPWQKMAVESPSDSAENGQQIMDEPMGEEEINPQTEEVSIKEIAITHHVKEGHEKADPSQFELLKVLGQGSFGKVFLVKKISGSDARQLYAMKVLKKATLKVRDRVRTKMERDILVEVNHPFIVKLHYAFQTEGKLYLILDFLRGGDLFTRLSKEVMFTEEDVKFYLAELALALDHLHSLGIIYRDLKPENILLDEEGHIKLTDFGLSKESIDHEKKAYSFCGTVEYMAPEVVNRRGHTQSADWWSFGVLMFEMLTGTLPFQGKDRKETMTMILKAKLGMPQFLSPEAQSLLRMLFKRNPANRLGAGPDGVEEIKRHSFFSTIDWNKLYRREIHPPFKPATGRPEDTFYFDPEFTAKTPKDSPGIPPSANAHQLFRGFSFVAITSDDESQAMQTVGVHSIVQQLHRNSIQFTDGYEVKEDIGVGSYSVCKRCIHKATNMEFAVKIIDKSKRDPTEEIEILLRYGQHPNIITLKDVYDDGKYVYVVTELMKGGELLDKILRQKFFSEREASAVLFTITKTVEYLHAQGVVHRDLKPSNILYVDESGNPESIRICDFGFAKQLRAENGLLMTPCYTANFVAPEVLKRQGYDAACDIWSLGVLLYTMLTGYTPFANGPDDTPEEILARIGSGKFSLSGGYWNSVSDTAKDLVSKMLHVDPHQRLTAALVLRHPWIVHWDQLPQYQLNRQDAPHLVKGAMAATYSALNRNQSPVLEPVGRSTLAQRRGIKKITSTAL

[7] = target: Ribosomal protein S6 kinase alpha-3 (Homo sapiens) (UniProt P51812); conditions: at 1 µM
[8] = target: Ribosomal protein S6 kinase alpha-2 (Homo sapiens) (UniProt Q15349); conditions: at 0.1 µM
Ribosomal protein S6 kinase alpha-2 (Homo sapiens), sequence (Q15349 whole entry): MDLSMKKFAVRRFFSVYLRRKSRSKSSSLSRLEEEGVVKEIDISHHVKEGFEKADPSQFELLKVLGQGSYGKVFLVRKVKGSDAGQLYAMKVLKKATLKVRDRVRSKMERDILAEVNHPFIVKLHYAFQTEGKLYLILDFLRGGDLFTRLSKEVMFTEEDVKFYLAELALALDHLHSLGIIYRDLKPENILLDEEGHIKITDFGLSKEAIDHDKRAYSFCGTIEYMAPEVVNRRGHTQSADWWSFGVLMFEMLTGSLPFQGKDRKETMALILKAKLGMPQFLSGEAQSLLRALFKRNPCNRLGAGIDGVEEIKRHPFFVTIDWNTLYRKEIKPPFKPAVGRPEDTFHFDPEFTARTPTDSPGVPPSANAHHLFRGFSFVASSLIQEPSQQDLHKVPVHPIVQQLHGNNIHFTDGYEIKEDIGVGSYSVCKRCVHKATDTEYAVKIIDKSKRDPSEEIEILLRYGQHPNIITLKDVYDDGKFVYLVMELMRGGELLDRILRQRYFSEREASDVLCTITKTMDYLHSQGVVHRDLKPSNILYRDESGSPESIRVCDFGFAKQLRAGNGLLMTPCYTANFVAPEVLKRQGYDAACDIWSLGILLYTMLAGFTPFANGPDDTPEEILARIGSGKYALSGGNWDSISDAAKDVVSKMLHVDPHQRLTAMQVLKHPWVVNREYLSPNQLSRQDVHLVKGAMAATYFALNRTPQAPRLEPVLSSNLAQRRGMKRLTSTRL

[9] = target: Ribosomal protein S6 kinase alpha-2 (Homo sapiens) (UniProt Q15349); conditions: at 1 µM
[10] = target: Ribosomal protein S6 kinase alpha-6 (Homo sapiens) (UniProt Q9UK32); conditions: at 0.1 µM;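 further: reported value is the mean inhibition of RSK4, from the GSK PKIS kinase inhibitor screen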

Rho-associated protein kinase 2 (Homo sapiens), sequence (O75116 whole entry, looked up): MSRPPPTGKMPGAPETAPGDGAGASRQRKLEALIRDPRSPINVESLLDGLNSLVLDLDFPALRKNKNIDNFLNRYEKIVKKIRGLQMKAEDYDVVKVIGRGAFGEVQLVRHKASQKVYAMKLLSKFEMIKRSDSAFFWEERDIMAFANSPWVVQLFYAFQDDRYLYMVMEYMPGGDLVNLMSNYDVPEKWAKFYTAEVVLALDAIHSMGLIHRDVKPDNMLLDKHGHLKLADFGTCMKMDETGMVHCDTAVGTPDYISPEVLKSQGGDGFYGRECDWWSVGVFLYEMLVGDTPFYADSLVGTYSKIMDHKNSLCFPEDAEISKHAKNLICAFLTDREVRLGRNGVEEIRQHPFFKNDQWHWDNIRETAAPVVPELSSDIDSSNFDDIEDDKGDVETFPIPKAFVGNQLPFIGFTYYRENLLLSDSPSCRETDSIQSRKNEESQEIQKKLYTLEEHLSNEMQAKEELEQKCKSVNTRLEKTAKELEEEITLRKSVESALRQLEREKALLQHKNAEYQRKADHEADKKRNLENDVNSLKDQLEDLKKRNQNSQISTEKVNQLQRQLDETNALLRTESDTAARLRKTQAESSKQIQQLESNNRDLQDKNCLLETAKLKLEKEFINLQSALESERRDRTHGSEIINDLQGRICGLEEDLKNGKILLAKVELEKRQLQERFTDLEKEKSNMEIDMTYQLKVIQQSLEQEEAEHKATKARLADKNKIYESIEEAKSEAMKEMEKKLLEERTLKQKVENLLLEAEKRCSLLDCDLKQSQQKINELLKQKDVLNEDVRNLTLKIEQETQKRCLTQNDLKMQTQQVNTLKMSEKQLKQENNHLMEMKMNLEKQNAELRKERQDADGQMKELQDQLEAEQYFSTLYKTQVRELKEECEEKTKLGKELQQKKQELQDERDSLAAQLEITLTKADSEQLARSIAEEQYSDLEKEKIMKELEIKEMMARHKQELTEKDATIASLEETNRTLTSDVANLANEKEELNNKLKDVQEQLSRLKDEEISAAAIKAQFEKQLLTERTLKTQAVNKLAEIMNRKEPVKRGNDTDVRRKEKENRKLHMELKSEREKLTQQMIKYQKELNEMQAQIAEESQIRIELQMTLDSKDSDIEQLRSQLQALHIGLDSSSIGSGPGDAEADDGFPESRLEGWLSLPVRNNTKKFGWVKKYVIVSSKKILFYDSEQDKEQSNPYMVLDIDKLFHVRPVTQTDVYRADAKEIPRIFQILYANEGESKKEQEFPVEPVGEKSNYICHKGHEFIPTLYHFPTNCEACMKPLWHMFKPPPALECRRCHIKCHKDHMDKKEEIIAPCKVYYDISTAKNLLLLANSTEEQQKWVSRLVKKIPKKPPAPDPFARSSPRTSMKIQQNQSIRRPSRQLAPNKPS
Rho-associated protein kinase 1 (Homo sapiens), sequence (Q13464 2-1354 limits assumed): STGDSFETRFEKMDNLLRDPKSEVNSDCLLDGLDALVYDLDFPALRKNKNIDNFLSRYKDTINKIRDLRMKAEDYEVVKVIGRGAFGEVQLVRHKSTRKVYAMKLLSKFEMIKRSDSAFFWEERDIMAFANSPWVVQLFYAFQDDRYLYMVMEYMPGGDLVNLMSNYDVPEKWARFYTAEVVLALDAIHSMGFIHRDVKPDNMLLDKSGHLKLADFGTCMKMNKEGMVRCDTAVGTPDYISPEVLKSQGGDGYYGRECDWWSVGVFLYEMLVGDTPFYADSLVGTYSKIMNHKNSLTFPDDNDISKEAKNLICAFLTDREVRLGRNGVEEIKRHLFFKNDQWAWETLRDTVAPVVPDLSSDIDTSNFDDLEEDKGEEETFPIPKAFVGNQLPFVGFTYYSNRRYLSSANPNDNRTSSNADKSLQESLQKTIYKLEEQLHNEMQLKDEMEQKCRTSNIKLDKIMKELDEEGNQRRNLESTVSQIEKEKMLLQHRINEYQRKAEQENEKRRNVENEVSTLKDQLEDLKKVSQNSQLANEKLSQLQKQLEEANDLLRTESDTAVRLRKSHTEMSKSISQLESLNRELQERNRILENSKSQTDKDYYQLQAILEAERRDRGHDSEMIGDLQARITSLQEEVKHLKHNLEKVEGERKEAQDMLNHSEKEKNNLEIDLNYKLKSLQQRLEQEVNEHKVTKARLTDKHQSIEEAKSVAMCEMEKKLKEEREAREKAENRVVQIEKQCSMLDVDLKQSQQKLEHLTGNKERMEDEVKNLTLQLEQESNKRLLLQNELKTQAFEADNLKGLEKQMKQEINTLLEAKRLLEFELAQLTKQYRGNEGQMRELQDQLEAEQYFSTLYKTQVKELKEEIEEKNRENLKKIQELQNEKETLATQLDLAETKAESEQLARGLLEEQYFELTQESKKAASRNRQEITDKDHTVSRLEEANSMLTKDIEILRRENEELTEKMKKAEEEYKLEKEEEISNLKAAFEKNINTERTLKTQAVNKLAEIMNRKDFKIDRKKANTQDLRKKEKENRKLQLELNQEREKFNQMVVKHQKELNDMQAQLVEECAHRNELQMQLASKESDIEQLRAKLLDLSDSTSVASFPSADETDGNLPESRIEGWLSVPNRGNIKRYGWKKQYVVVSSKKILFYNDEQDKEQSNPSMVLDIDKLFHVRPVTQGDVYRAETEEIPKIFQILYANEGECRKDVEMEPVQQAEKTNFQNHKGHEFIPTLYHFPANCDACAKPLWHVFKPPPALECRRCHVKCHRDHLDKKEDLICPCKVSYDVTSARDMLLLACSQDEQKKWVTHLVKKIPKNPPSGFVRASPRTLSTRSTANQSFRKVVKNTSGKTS

## COC(=O)c1ccc2c(c1)C(=Cc1cc(Br)c(O)c(Br)c1)C(=O)N2
[1]
  inhibition: 1.74%
[2]
  inhibition: 1.52%
[3]
  inhibition: 3.89%
[4]
  inhibition: 1.5%
[5]
  inhibition: 6.51%
[6]
  inhibition: 1.97%
[7]
  inhibition: 4.23%
[8]
  inhibition: 3.99%
[9]
  inhibition: 6.79%
[10]
  inhibition: 2.52%

## COc1cccc(-n2ncc3c(N/N=C/c4ccc(S(C)(=O)=O)cc4)ncnc32)c1
[1]
  inhibition: 1.16%
[2]
  inhibition: 1.71%
[3]
  inhibition: 1.85%
[4]
  inhibition: 1.45%
[5]
  inhibition: 0.53%
[6]
  inhibition: 1.53%
[7]
  inhibition: 0.98%
[8]
  inhibition: 1.87%
[9]
  inhibition: 4.48%
[10]
  inhibition: 0.99%

## Cc1cc(Cl)cc2c1NC(=O)C2=NNc1ccc(S(N)(=O)=O)cc1
[1]
  inhibition: 0.46%
[2]
  inhibition: 2.77%
[3]
  inhibition: 4.97%
[4]
  inhibition: 2.28%
[5]
  inhibition: 4.19%
[6]
  inhibition: 1.6%
[7]
  inhibition: 3.02%
[8]
  inhibition: 2.57%
[9]
  inhibition: 1.19%
[10]
  inhibition: 0.74%

## NS(=O)(=O)c1cccc(Nc2cc(-c3ccc(F)cc3)n[nH]2)c1
[1]
  inhibition: 3.34%
[2]
  inhibition: 3.4%
[3]
  inhibition: 8.75%
[4]
  inhibition: 3.22%
[5]
  inhibition: 7.2%
[6]
  inhibition: 2.09%
[7]
  inhibition: 5.61%
[8]
  inhibition: 2.21%
[9]
  inhibition: 4.15%
[10]
  inhibition: 1.89%

## CCn1c(-c2nonc2N)nc2ccc(F)cc21
[1]
  inhibition: 9.21%
[2]
  inhibition: 5.67%
[3]
  inhibition: 19%
[4]
  inhibition: 4.37%
[5]
  inhibition: 21%
[6]
  inhibition: 2.79%
[7]
  inhibition: 9.91%
[8]
  inhibition: 2.93%
[9]
  inhibition: 14%
[10]
  inhibition: 1.56%

## Cc1ccc2c(-c3ccnc(Nc4ccc5c(c4)OCCO5)n3)c(-c3ccc(C(F)(F)F)cc3)nn2n1
[1]
  inhibition: 1.22%
[2]
  inhibition: 0.44%
[3]
  inhibition: 1.89%
[4]
  inhibition: 0.91%
[5]
  inhibition: 0.79%
[6]
  inhibition: 1.19%
[7]
  inhibition: 1.86%
[8]
  inhibition: 1.06%
[9]
  inhibition: 1.53%
[10]
  inhibition: -0.18%

## NC(=O)c1cccc(Nc2nccc(Nc3cccc(F)c3)n2)c1
[1]
  inhibition: 0.46%
[2]
  inhibition: 0.51%
[3]
  inhibition: 1.52%
[4]
  inhibition: -1.2%
[5]
  inhibition: 1.35%
[6]
  inhibition: 0.35%
[7]
  inhibition: 1.16%
[8]
  inhibition: 1.27%
[9]
  inhibition: 1.94%
[10]
  inhibition: 1.27%

## CCOc1nccc2c1nc(-c1nonc1N)n2CC
[1]
  inhibition: 10.8%
[2]
  inhibition: 4.9%
[3]
  inhibition: 23.1%
[4]
  inhibition: 5.34%
[5]
  inhibition: 30%
[6]
  inhibition: 3.74%
[7]
  inhibition: 17.1%
[8]
  inhibition: 5.7%
[9]
  inhibition: 27.9%
[10]
  inhibition: 1.8%

## NS(=O)(=O)c1ccc(Nc2cc(-c3cccc(O)c3)n[nH]2)cc1
[1]
  inhibition: 2.17%
[2]
  inhibition: 3.43%
[3]
  inhibition: 4.85%
[4]
  inhibition: 2.5%
[5]
  inhibition: 6.11%
[6]
  inhibition: 2.14%
[7]
  inhibition: 6.36%
[8]
  inhibition: 1.18%
[9]
  inhibition: 5.39%
[10]
  inhibition: 1.24%

## CN(C)C(=O)O[C@H]1CN[C@H](C#Cc2cc3ncnc(Nc4ccc(OCc5cccc(F)c5)c(Cl)c4)c3s2)C1
[1]
  inhibition: 4.25%
[2]
  inhibition: 2.11%
[3]
  inhibition: 2.54%
[4]
  inhibition: 1.95%
[5]
  inhibition: 2.1%
[6]
  inhibition: 0.75%
[7]
  inhibition: 1.6%
[8]
  inhibition: 0.37%
[9]
  inhibition: 3.74%
[10]
  inhibition: 0.96%

## Cc1ccc2c(c1)/C(=N/Nc1ccc(S(N)(=O)=O)cc1)C(=O)N2
[1]
  inhibition: 2.75%
[2]
  inhibition: -0.99%
[3]
  inhibition: 2.52%
[4]
  inhibition: 0.21%
[5]
  inhibition: 0.22%
[6]
  inhibition: 0.34%
[7]
  inhibition: 2.42%
[8]
  inhibition: 0.05%
[9]
  inhibition: 3.92%
[10]
  inhibition: 1.62%

## Cc1cc(-c2ccccn2)cc(C)c1/C=C/c1cncc(-c2nn[nH]n2)c1
[1]
  inhibition: 2.97%
[2]
  inhibition: 1.11%
[3]
  inhibition: 3.33%
[4]
  inhibition: -1.27%
[5]
  inhibition: 1.85%
[6]
  inhibition: -0.57%
[7]
  inhibition: 1.01%
[8]
  inhibition: 0.4%
[9]
  inhibition: 1.84%
[10]
  inhibition: -1.04%

## Cc1ccc(O)cc1Nc1ccnc2ccc(S(C)(=O)=O)cc12
[1]
  inhibition: 1.52%
[2]
  inhibition: 4.28%
[3]
  inhibition: 5.46%
[4]
  inhibition: 2.4%
[5]
  inhibition: 0.29%
[6]
  inhibition: 0.8%
[7]
  inhibition: 1.28%
[8]
  inhibition: 3.52%
[9]
  inhibition: 3.02%
[10]
  inhibition: 2.13%

## C[C@@H](Oc1cc(-n2cnc3ccc(OCC4CCN(C)CC4)cc32)sc1C(N)=O)c1ccccc1C(F)(F)F
[1]
  inhibition: 12%
[2]
  inhibition: 1.51%
[3]
  inhibition: 12%
[4]
  inhibition: 5.1%
[5]
  inhibition: 32.7%
[6]
  inhibition: 11.8%
[7]
  inhibition: 52%
[8]
  inhibition: 3.14%
[9]
  inhibition: 30.9%
[10]
  inhibition: 13.2%

## O=C1Nc2ccccc2/C1=C/Nc1ccc2[nH]c(=O)[nH]c2c1
[1]
  inhibition: 4.42%
[2]
  inhibition: 3.76%
[3]
  inhibition: 13.7%
[4]
  inhibition: 3.61%
[5]
  inhibition: 20.9%
[6]
  inhibition: 2.19%
[7]
  inhibition: 14.7%
[8]
  inhibition: 4.19%
[9]
  inhibition: 20.5%
[10]
  inhibition: 2.19%

## c1ccc(Cc2nc3ccc(Nc4ncnc5ccccc45)cc3[nH]2)cc1
[1]
  inhibition: 1.95%
[2]
  inhibition: 2.34%
[3]
  inhibition: 4.82%
[4]
  inhibition: 2.52%
[5]
  inhibition: 4.1%
[6]
  inhibition: 0.88%
[7]
  inhibition: 2.69%
[8]
  inhibition: 1.07%
[9]
  inhibition: 3.24%
[10]
  inhibition: 0.96%
